# Screens from PubChem.
# Cruzain inh noDet – cruzain (T. cruzi) inhibition without detergent | 200,000 tested, 2.3% active | AID 1476 | purified cruzain, Z-FR-AMC fluorescence, no detergent | P25779 | Potency, µM, inactives show max response, negative = inhibition, actives largely listed as inhibitors;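 further: plate controls were enzyme without inhibitor for no effect and buffer without enzyme for full effect; nearly all actives have a fitted effect of over 40% in size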
# Target sequence (P25779 123-467 limits assumed): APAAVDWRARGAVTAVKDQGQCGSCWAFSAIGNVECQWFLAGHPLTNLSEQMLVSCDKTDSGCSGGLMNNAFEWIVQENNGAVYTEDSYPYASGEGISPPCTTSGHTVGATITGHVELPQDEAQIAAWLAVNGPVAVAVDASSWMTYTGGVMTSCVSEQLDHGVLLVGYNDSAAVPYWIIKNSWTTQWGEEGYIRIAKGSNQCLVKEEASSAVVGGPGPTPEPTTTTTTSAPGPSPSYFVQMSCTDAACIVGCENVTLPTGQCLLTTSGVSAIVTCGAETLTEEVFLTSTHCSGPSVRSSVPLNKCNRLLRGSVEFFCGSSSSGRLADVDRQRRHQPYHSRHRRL
#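 Detergent-free condition (0.00005% Triton X-100) in acetate buffer pH 5.5 with DTT. 1.5 nM enzyme and compound were pre-mixed 15 min, then 2 uM Z-FR-AMC substrate added; reaction progress from fluorescence change between first and third reads (60 s).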
# Cruzain inh Det – inhibitors of Trypanosoma cruzi cruzain with detergent; purified cruzain, Z-FR-AMC fluorescence, 0.01% Triton; P25779; 200,000 tested, 0.43% active; Potency, µM, inactives show max response, negative = inhibition, hits mostly inhibitors;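 further: plate controls were neutral wells for no effect and buffer without enzyme for full effect; nearly all actives have a fitted effect of over 40% in size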
#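 Cruzain (1.5 nM) preincubated 15 min at RT with compound in 100 mM sodium acetate pH 5.5, 5 mM DTT, 0.01% Triton X-100. Reaction started with 2 uM Z-FR-AMC; AMC fluorescence (ex 360/em 450 nm) change over 60 s gave rate.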
# Papain counter – counter-screen for cruzain inhibitors: papain inhibition; 410 tested, 41% active; shares compounds with Cruzain inh Det; Potency, µM, inactives show max response, negative = inhibition, most hits filed as inhibitors; AID 2161; purified papain, Z-FR-AMC fluorescence cleavage;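 further: 0% = no-compound wells and -100% = no-enzyme wells; nearly all actives have a fitted effect of over 35% in size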
# Target sequence (P00784 whole entry, looked up): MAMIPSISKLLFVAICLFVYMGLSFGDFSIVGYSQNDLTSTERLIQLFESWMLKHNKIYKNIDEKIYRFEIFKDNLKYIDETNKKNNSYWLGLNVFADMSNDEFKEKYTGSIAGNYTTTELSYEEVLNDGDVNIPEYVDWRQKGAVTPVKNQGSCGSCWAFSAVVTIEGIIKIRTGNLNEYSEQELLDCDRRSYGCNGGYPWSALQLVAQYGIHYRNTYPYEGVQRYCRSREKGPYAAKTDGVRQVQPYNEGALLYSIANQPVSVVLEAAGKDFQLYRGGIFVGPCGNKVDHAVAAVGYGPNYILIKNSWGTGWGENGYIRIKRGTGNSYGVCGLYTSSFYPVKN
# Numbers without * were called inactive; ? = inconclusive; · = no result shown; ! = repeats disagree. A selection: hits, their analogues and other compounds. The true share with any hit is near 2.6%. The call rests on the fitted dose curve; in most records, active means well fitted curve in the direction sought with a large enough effect; inconclusive means small, poorly fitted or top-dose-only effect, or another doubt; inactive means no such curve, though single readings can be large; an effect the other way counts as inactive or inconclusive. Potency means the concentration at half of the fitted maximal effect.
SMILES,Cruzain inh noDet,Cruzain inh Det,Papain counter
CC/C=C1/N=C2C(=O)N(C)C(=O)N=C2N(C)N1,·,·,-12.9%
CCC(Oc1ccccc1)C(=O)Nc1ccc(OCc2cc(=O)n3ccc(C)cc3n2)cc1 (stereo unspecified),-15.1%,1.1%,·
Cn1nc(-c2ccccc2)c(CSc2ccccc2Cl)c1Cl,-0.3%,2.7%,·
C=CCN(CC=C)S(=O)(=O)c1ccc(NC(=S)NC(=O)c2ccco2)cc1,3.6%,-3.4%,·
CC(C)Nc1nc(C#N)nc(NC(C)C)n1,15.8µM*,11.2µM*,5.01µM*
COc1ccccc1Nc1nc(-c2sc(NC(=O)c3ccco3)nc2C)cs1,?,-5.8%,·
O=C(N=Nc1c(O)[nH]c2ccccc12)c1cccc(S(=O)(=O)N2CCCCC2)c1,-16.5%,3.5%,·
Cc1ccc2[nH]c(=O)c(CN(CCCO)Cc3nnnn3Cc3ccccc3)cc2c1,·,·,-5.2%
CC(=O)O/C(=C1/C[C@H]2[C@@H]3CC=C4C[C@@H](OC(C)=O)CC[C@]4(C)[C@@H]3CC[C@]2(C)C1=O)C(F)(F)F,-1.5%,1.7%,·
C=C/C1=C/Cc2ccccc2[C@H](C[N+](=O)[O-])C(C(C)=O)(C(=O)OC)C1 (stereo partly specified),-3.8%,-2.2%,·
Cc1ccc(NC(=O)c2ccc(-n3nncc3-c3ccccc3)cc2)cc1,·,·,3.5%
CCc1nn2c(=O)c(S(=O)(=O)Nc3ccc(Br)cc3F)c(C)nc2s1,-5.3%,-1.8%,·
CC(C)Cc1nn2cc(-c3cccc(Br)c3)nc2s1,1.7%,-6.3%,·
COc1ccc(C2=CSC3=C(C(=O)c4cccc(S(=O)(=O)N(C)C)c4)CCN23)cc1,25.1µM*,-7.6%,·
CCc1nnc(NC(=O)CCc2ccc(C)o2)s1,-2.8%,0.7%,·
Cc1ccc(C(=O)c2sc(Nc3ccccc3)c(C#N)c2N)cc1,7.7%,-5.2%,·
Cc1ccccc1-n1c(C)cc(/C=C2/C(=N)N3C(c4ccccc4)=CSC3=NC2=O)c1C,3.16µM*,-0.7%,13.3%
CC(=O)NCCc1nc2ccccc2[nH]1,-7.1%,-2.2%,·
CCc1ccc(OCC(=O)Nc2cc3oc4ccccc4c3cc2OC)cc1,1.0%,0.3%,·
O=C(N/N=C/C=C\c1ccccc1[N+](=O)[O-])c1cccs1,-9.9%,-8.5%,·
Cc1nc2cc(-c3ccccc3)nn2c(C)c1CCC(=O)N1CCN(c2ccc(F)cc2)CC1,1.3%,-1.9%,·
CCc1ccc2[nH]c(=O)c(CN(Cc3cccs3)Cc3nnnn3Cc3ccccc3)cc2c1,·,·,-15.7%
Cc1nc(NC(=O)c2ccccc2)sc1Cc1ccc2c(c1)OCO2,?,-4.3%,·
Nc1ccc(-c2ccc(Nc3cc(S(=O)(=O)O)c(N)c4c3C(=O)c3ccccc3C4=O)cc2)c(S(=O)(=O)O)c1,-1.1%,2.9%,·
Cc1cc(C(=O)Nc2cnn(Cc3ccc(Cl)cc3Cl)c2)no1,-4.1%,-3.0%,·
SMILES,Cruzain inh noDet,Cruzain inh Det,Papain counter
COc1ccc(-c2cc(C(=O)N/N=C/c3sccc3C)c3ccccc3n2)c(OC)c1,?,-11.2%,·
Cc1ccc(-c2nc3scc(CCNC(=O)Cc4ccc(Cl)cc4)n3n2)cc1,-3.9%,-0.4%,·
NC(=O)[C@@H]1CCCNC1,6.9%,4.2%,·
CCCc1nnc(NC(=O)Nc2ccccc2Cl)s1,-12.1%,-1.6%,·
COc1ccc(/C=C/C(=O)Nc2ccc(-n3nncc3-c3ccccc3)cc2)cc1OC,15.8µM*,3.16µM*,-14.1%
C/C(=N\Nc1nnc(-c2ccccc2)c(-c2ccccc2)n1)c1cccc([N+](=O)[O-])c1,?,-5.6%,·
NC(=S)n1[nH]c(-c2ccc([N+](=O)[O-])cc2)c(N=Nc2ccc(O)cc2)c1=O,0.631µM*,0.355µM*,-1.4%
Cc1ccc(Nc2c(-c3c[nH]c4ccccc34)nc3cc(C)ccn23)cc1,?,-9.9%,·
CCS(=O)(=O)N1CCN(C2CCC(C)CC2)CC1 (stereo unspecified),-6.8%,1.9%,·
COc1ccc(C(=O)/C=C/c2ccccc2)cc1,2.9%,-6.2%,·
COc1ccc(/C=N/Nc2nnc(-c3ccccc3)c(=O)[nH]2)cc1,-17.4%,-0.3%,·
CCn1cnc2c(Nc3cc(F)cc(F)c3)nc(C#N)nc21,·,·,0.3µM*
CC(CNC(=O)CCn1c(=O)c2cccn2c2ccc(F)cc21)c1ccccc1 (stereo unspecified),29.5%,-7.3%,·
COc1cc2c(cc1NC(=O)CSc1ccc(C)cc1)oc1ccccc12,-29.1%,2.8%,·
Cc1ccc(C(C)(C)C)c(OCC(=O)NCCc2nc3ccccc3[nH]2)c1,6.9%,-2.3%,·
COc1cc(NC(=S)NC(=O)c2ccc(C(C)(C)C)cc2)ccc1NC(=O)c1cccs1,12.6µM*,3.3%,·
CC(C)CNC(=O)COC(=O)c1ccc([N+](=O)[O-])cc1Cl,-10.1%,0.4%,·
Nc1c(C(=O)NCCC2=CCCCC2)sc2ccc(S(=O)(=O)N3CCCCC3)cc12,12.6µM*,3.55µM*,-9.5%
CCCCNc1nc(C#N)nc(Nc2ccccc2)n1,·,·,1µM*
Cc1cccc(C2(c3cccc(C)c3)OC(=O)c3ccccc32)c1,-4.5%,-3.2%,·
O=c1c(-c2ccc(Cl)cc2)nc2cnc(N3CCNCC3)nc2n1CCc1ccccc1,25.2%,0.1%,·
COc1cccc(/C=N/NC(=O)c2ccc(OCc3cccc(Br)c3)cc2)c1,?,0.3%,·
Cc1ccc(CN(Cc2cc3cc(C)ccc3[nH]c2=O)Cc2nnnn2Cc2ccccc2)cc1,·,·,-11.5%
COc1ccc2c(c1)NC(c1ccc(F)cc1)=NC(c1ccc(F)cc1)=N2,?,-3.4%,·
Cc1cc(C)c(NC(=O)C(C)n2nnc3sc(-c4ccccc4)cc3c2=O)c(C)c1 (stereo unspecified),?,3.7%,·
SMILES,Cruzain inh noDet,Cruzain inh Det,Papain counter
COc1ccccc1-n1cc(-c2ccc(C)cc2)nc1S(=O)(=O)CC(=O)Nc1ccccc1C(F)(F)F,11.7%,1.7%,·
COC(=O)COc1cccc(-n2cnnn2)c1,7.5%,1.5%,·
O=C(/C=C/c1cccc([N+](=O)[O-])c1)c1cccs1,-1.0%,-2.0%,·
Cc1ccc2[nH]c(=O)c(CN(CCO)Cc3nnnn3Cc3ccco3)cc2c1,·,·,1.4%
Cc1ccc(NC(=O)/C(=C/c2ccncc2)NC(=O)c2ccccc2)cc1,-8.0%,-4.1%,·
Cc1ccccc1C(=O)NC(NC(=S)Nc1ccc(S(N)(=O)=O)cc1)C(Cl)(Cl)Cl (stereo unspecified),-27.4%,12.6µM*,·
Cc1nnc(SCC(=O)NCc2ccc(N(C)C)cc2)c2nn(-c3ccccc3)c(C)c12,8.5%,-7.1%,·
CC(=O)N(C[C@@H](C)C(=O)O)c1c(I)cc(I)c(N)c1I,-4.3%,-0.9%,·
CC(C)CNc1nc(C#N)nc(Nc2ccccc2)n1,·,·,1.26µM*
O=C(CCN1C(=O)/C(=C/C=C/c2ccccc2)SC1=S)Nc1nccs1,3.16µM*,-0.7%,-5.7%
COc1ccc(/C=C/C(=O)Nc2ccc(-n3nncc3-c3ccc(Br)cc3)cc2)cc1OC,·,·,-19.8%
Cc1ccc2[nH]c(=O)c(CN(Cc3cccs3)Cc3nnnn3Cc3ccco3)cc2c1,·,·,-13.1%
COC(=O)c1ccc(CSc2nc3c([nH]c4ccccc43)c(=O)n2-c2cccc(Cl)c2)o1,7.6%,-1.8%,·
O=C(CCN1C(=O)/C(=C\c2cccs2)SC1=S)Nc1nccs1,-1.6%,-6.0%,·
CSc1ccc(/C=N/n2c(C)cc(C)cc2=O)cc1,-10.1%,-5.3%,·
CC1=C(C(=O)Nc2ccc(Cl)cc2)C(c2ccccc2)n2ncc(C(=O)Nc3ccccc3)c2N1 (stereo unspecified),?,-10.1%,·
COc1cc(Cl)c(C)cc1NC(=O)CSc1ncc(S(=O)(=O)c2ccc(C(C)(C)C)cc2)c(=O)[nH]1,10.4%,28.2µM*,·
